This passage reports Potency results from PubChem BioAssay AID686979 (National Center for Advancing Translational Sciences (NCATS), 2013).

In all, about 420,000 compounds went through this assay and about 50,000 (12%) were called active. Entries that show only a call come without a potency. Roughly 26% stayed inconclusive and do not appear here. The call rests on the fitted dose curve; in most records, active means well fitted inhibition curve with a large enough effect; inconclusive means small, poorly fitted or top-dose-only effect; inactive means flat fitted curve, though single readings scatter. This excerpt belongs to a sample that is enriched for actives. *1 amine or outer side, *2 acyl side, *3 side chain or, on linkers, in order; H or OH if unused. Where a SMILES comes first, the peptide text is derived from it. Bridges are numbered along the chain shown (N, C = ends). [ ]: non-standard residue; d: D form. The star is where a group is joined. X12 = NC1=N[C@@H]([C@H](N[*:1])C(=O)[*:2])C[C@H](O)N1; ΔAla(Z-3-ureido) = NC(=O)N/C=C(\N)C(=O)O; β3hOrn = NCCC[C@H](N)CC(=O)*; Dap = NC[C@H](N)C(=O)O
Potency means the concentration at half of the fitted maximal effect.

This assay in a line: qHTS for Inhibitors of human tyrosyl-DNA phosphodiesterase 1 (TDP1): qHTS in cells in presence of CPT. Further: nearly all actives have a fitted effect of over 55% in size. To be noted: chicken DT40 Tdp1-/-;hTDP1 cells + 20 nM CPT, ATP luminescence, 48 h; series mostly up to 46.2 µM. In a few lines:
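Chicken DT40 Tdp1-/- cells complemented with human TDP1, 400 cells/well, exposed to compounds plus 20 nM camptothecin for at least 48 h at 37 C; viability read as ATP content by CellTiter-Glo luminescence.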
For `Cc1ccnc(-n2sc3ccccc3c2=O)n1`, the Potency is 7.31 µM (active).

With `Cn1c(=O)c2sccc2n(Cc2ccc(Br)cc2)c1=O`, the Potency result is “inactive”.

`Cc1nn(-c2ccccc2)c2sc(C(=O)N(Cc3ccco3)C(C)C(=O)NC(C)(C)C)cc12` (configuration not stated): the Potency is 13 µM (active).

As for `O=C(CCNC(=O)c1ccccc1Cl)NCc1ccco1`, the Potency entry was “inactive”.

Regarding `C[C@@H]1CN([C@@H](C)CO)C(=O)c2cc(NS(C)(=O)=O)ccc2O[C@@H](C)CCCCO[C@H]1CN(C)C(=O)Nc1ccc2c(c1)OCO2`, the Potency result was “inactive”.

As to `COc1cc(NS(=O)(=O)c2cccs2)cc(OC)c1`, the Potency entry was “inactive”.

With `COc1ccc(N2CCN(C(=O)CN3C(=O)COc4ccccc43)CC2)cc1`, the Potency result was “inactive”.

Turning to `COc1ccc(S(=O)(=O)N2CCC(C(=O)NCCC(=O)NCc3cccc(OC)c3)CC2)cc1`, the Potency result is “inactive”.

In the case of `Cc1ccc(CN2CCN(Cc3cccc(C)n3)CC2CCO)cc1` (configuration not stated), the Potency entry is “inactive”.

For `N#Cc1ccccc1NC(=O)c1ccc2c(c1)OCO2`, the Potency result is “inactive”.

Take `CC1CC(C)CN(CCOc2cccc3ccccc23)C1` (configuration not stated): the Potency entry was “inactive”.

On to `CCc1ccccc1NC(=O)c1ccc(F)c(S(=O)(=O)NC2CCCCCC2)c1`, for which the Potency result is “inactive”.

Take `COCCCN1C(=O)C(=O)/C(=C(/O)c2ccc(S(=O)(=O)N3CCOCC3)cc2)C1c1ccc(F)cc1` (configuration not stated): the Potency result was “inactive”.

For `Cc1[nH]c(C)c(S(=O)(=O)N2CCN(c3cccc(C(F)(F)F)c3)CC2)c1C(=O)N1CCCC1`, the Potency was 18.4 µM (active).

Regarding `OCC1(Cc2ccccc2C(F)(F)F)CCN(Cc2cccc3cnccc23)CC1`, the Potency result is “inactive”.

Consider `COC(=O)C(CC(=O)Nc1cc(C)ccc1C)Nc1ccccc1OC` (configuration not stated), for which the Potency entry is “inactive”.

On to `Cc1ccc(S(=O)(=O)N2C[C@H]3C(=O)C[C@@H](c4cccc5ccccc45)N(S(=O)(=O)c4ccc(C)cc4)[C@H]3C[C@H]2c2ccc(Cl)cc2)cc1`, for which the Potency result is “inactive”.

For the compound `COCCNC(=S)Nc1cc(S(=O)(=O)N2CCOCC2)ccc1N1CCCCC1`, the Potency was 20.6 µM (active).

Consider `CCc1nc2c(cnn2-c2ccc(C)cc2)c(=O)n1-c1ccc(C)cc1`, for which the Potency entry was “inactive”.

As for `C=CC(=O)Nc1ccc(Nc2ccnc(Nc3ccc(N4CCN(C)CC4)cc3)n2)cc1`, the Potency is 9.2 µM (active).

For `CCCCCCn1c(=O)n2n(c1=O)C[C@]1(OC(=O)NCc3ccc(OC)c(OC)c3)CN(S(=O)(=O)c3ccc(C)cc3)C[C@]1(O)C2`, the Potency is 23.1 µM (active).

Take `Cc1ccc(C(=O)CSc2nnc(Cn3nnc4ccccc43)n2C)cc1`: the Potency entry is “inactive”.

`CCc1cccc(CC)c1NC(=O)COc1ccccc1C(=O)c1cc(C#N)c(=O)n(C2CCCCC2)c1`: the Potency is 18.4 µM (active).

Take `c1ccc2c(c1)CSc1sccc1C2=C1CCNCC1`: the Potency was 20.6 µM (active).

As to `Cc1ccnc(SCC(N)=O)n1`, the Potency entry was “inactive”.

As to `Cc1cc(NC(=O)CCS(=O)(=O)c2ccc(F)cc2)no1`, the Potency result is “inactive”.

Turning to `O=C(NCCC1=CCCCC1)C1CCN(Cc2cnn(-c3ccccc3)c2-n2cccc2)CC1`, the Potency is 23.1 µM (active).

Turning to `O=C(N/N=C/c1ccc2c(c1)OCO2)c1ccc(Cn2cc([N+](=O)[O-])cn2)o1`, the Potency entry was “inactive”.

`Cc1ccc(C(=O)Cn2cccn2)cc1`: the Potency result was “inactive”.

Regarding `CCc1ccc(CN(C)C(=O)CCc2nnc(-c3ccc(-c4ccccc4)cc3)o2)nc1`, the Potency is 18.4 µM (active).

Take `COc1ccccc1NC(=O)C[n+]1ccccc1`: the Potency entry was “inactive”.

Turning to `CC(=O)c1sc(N2C(=O)c3oc4ccccc4c(=O)c3C2c2ccc(C)cc2)nc1C` (configuration not stated), the Potency entry is “inactive”.

As to `Cc1cc(S(=O)(=O)NC2CCCC2)ccc1-n1cnnn1`, the Potency result is “inactive”.

Turning to `CCOc1cccc(C(=O)Nc2cnn(Cc3ccccc3)c2)c1`, the Potency result is “inactive”.

`NCCC[C@H](N)CC(=O)N[C@H]1CNC(=O)[C@H]([C@H]2C[C@H](O)NC(N)=N2)NC(=O)/C(=C/NC(N)=O)NC(=O)[C@H](CO)NC(=O)[C@H](CO)NC1=O` (β3hOrn-[Dap]SS[ΔAla(Z-3-ureido)][X12]; lactam 1-C): the Potency entry was “inactive”.

For `CC(C)(C)CN1CCNC(=O)C1CC(=O)NC1Cc2ccccc2C1` (configuration not stated), the Potency entry was “inactive”.

Consider `COc1ccc(CN2CC[C@H]3C=CC[C@@H](C(=O)N4CCOCC4)[C@H]3C2=O)cc1OC`, for which the Potency result was “inactive”.

Consider `COc1ccc(Cn2ccnc2SCC(=O)NCc2ccco2)cc1`, for which the Potency entry was “inactive”.

As to `Cc1ccc(S(=O)(=O)N2CCC(C(=O)OCC(=O)N(C)c3ccccc3)CC2)cc1C`, the Potency entry was “inactive”.

As for `CS(=O)(=O)Nc1cccc(C2=NN(S(=O)(=O)c3ccccc3)C(c3cccs3)C2)c1` (configuration not stated), the Potency entry is “inactive”.

In the case of `CCOC(=O)c1ccccc1NC(=O)c1nn(-c2ccc(OC)c(Cl)c2)c(=O)c2c1c1ccccc1n2C`, the Potency result is “inactive”.

Turning to `O=C(CN1C(=O)NC(Cc2c[nH]c3ccccc23)C1=O)Nc1ccccc1C(F)(F)F` (configuration not stated), the Potency result is “inactive”.

Turning to `COc1ccc(C(=O)c2oc3ccccc3c2NC(=O)COc2cccc(C)c2)cc1`, the Potency entry was “inactive”.

Consider `COc1ccc(NC(=O)CCC(=O)Nc2nnc(C3CCCCC3)s2)cc1`, for which the Potency result is “inactive”.

As for `O=C(NN=Cc1ccc([N+](=O)[O-])cc1)C1CC1`, the Potency entry was “inactive”.

As to `O=C(Nc1cccc(C(=O)N2CCCC2)c1)c1ccccc1`, the Potency entry is “inactive”.

Regarding `O=[N+]([O-])c1cc(Br)c(O)c(/C=N/Nc2nc3ccccc3s2)c1`, the Potency is 8.2 µM (active).

For the compound `CN(C(=O)COC(=O)CCCc1c[nH]c2ccccc12)c1c(N)n(Cc2ccccc2)c(=O)[nH]c1=O`, the Potency entry is “inactive”.

Take `CC(C)CCC(=O)Nc1cc(S(=O)(=O)N2CCOCC2)ccc1N1CCCC1`: the Potency result is “inactive”.

As for `Cc1ccc(C(=O)NC(C)c2ccccc2)cc1Br` (configuration not stated), the Potency entry is “inactive”.

With `COc1ccc(C2=NN(C(=O)c3cccnc3)C(c3ccccc3)C2)cc1` (configuration not stated), the Potency entry was “inactive”.

Regarding `N#Cc1ccc(CSc2ncccn2)cc1`, the Potency result is “inactive”.

As for `C[N+]1(CC(=O)c2cccs2)CCOCC1`, the Potency result is “inactive”.

For `COc1cc(C(=O)N/C(=C\c2cn(C)c3ccccc23)C(=O)N2CCOCC2)cc(OC)c1OC`, the Potency result was “inactive”.

As to `COc1cc(C)c(CN2CCc3nnc(C(C)NC(=O)c4cccnc4)n3CC2)cc1C` (configuration not stated), the Potency result was “inactive”.

Turning to `Cc1ccc(CNC(=O)Cn2cnc(S(=O)(=O)N3CCCCC3)c2)o1`, the Potency result is “inactive”.

For `CC(=O)OC[C@H]1O[C@@H](O[C@H]2[C@H](O)[C@@H](OC(=O)c3ccccc3C(=O)O)[C@H](O)O[C@@H]2COC(C)=O)[C@H](O)[C@@H](OC(=O)c2ccccc2C(=O)O)[C@@H]1O`, the Potency entry was “inactive”.

`Cc1ccc(NC(=O)N2CCC(O)(c3cccnc3)CC2)cc1`: the Potency entry is “inactive”.

Consider `O=C1/C(=C/c2ccc(F)cc2)SC(=S)N1NS(=O)(=O)c1ccccc1`, for which the Potency entry is “inactive”.

With `C[C@H]1CN([C@@H](C)CO)C(=O)c2cc(-c3cccc(F)c3)cnc2O[C@@H]1CN(C)S(C)(=O)=O`, the Potency result is “inactive”.

For `CC1Cc2cc(S(=O)(=O)CCC(=O)Nc3ccc(F)c(Cl)c3)ccc2N1C(=O)C1CC1` (configuration not stated), the Potency is 10.3 µM (active).

Take `COc1ccc2[nH]c(=O)c(CNc3ccc(C)c(C)c3)cc2c1`: the Potency was 4.11 µM (active).
